The structures appear in SMILES notation. “And” between values parts separate entries of the source, which are not always exact repeats. Equal values may be shown once. Records with an inconclusive call do not appear. More than one record can exist for a structure, and the calls need not agree. The source made the active and inactive calls. Calls come from the whole dose curve; as a rule, active = well fitted curve in the direction sought with a large enough effect in the repeat runs; inconclusive = weak or mixed curves; inactive = no such curve, though single readings can be large; an effect the other way counts as inactive or inconclusive.

Drawing on PubChem BioAssay (Tox21), this text covers Potency for 18 molecules.

Assay [1] is described as follows: A CellTox Green Cytotoxicity Assay to monitor cytotoxicity in HEK293 cells - 32 hour (AID 1224881). Note: nearly all actives have a fitted effect of over 40% in size. Note: potency is the fitted concentration of half-maximal effect. In outline:
(§1)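 Homogeneous no-lysis format: HEK293 cell suspension mixed with CellTox Green reagent, seeded, incubated 5 h at 37 C/5% CO2, then dosed by pintool with compound in DMSO.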

Assay [2] in a line: A CellTox Green Cytotoxicity Assay to monitor cytotoxicity in HepG2 cells - 0 hour (AID 1224882). Note: nearly all actives have a fitted effect of over 35% in size. An outline of the steps:
(§2)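 Fluorescent DNA-binding dye, 600 HepG2 cells/well, 5 h preincubation then compound in DMSO; same plates read at 0–40 h, 37 C.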

The nature of assay [3]: A CellTox Green Cytotoxicity Assay to monitor cytotoxicity in HepG2 cells - 32 hour (AID 1224883). Note: nearly all actives have a fitted effect of over 50% in size. Note: potency is the fitted concentration of half-maximal effect. An outline of the steps:
as §2

Assay [4] in a line: A CellTox Green Cytotoxicity Assay to monitor cytotoxicity in HEK293 cells - 8 hour (AID 1224884). Note: nearly all actives have a fitted effect of over 35% in size. Note: potency is the fitted concentration of half-maximal effect. In outline:
as §1

A short description of assay [5]: qHTS RealTime-Glo MT Cell Viability Assay in HEK293 cells - 24 hour (AID 1224886). Note: nearly all actives have a fitted effect of over 50% in size. Note: potency is the fitted concentration of half-maximal effect. In outline:
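Reads taken at 0, 8, 16, 24, 32 and 40 h from the same wells. HEK293 cells (600/well) carried RealTime-Glo reagents from seeding, with compound added after a 5 h settle at 37 C.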

Assay [6] is described as follows: qHTS RealTime-Glo MT Cell Viability Assay in HEK293 cells - 8 hour (AID 1224887). Note: nearly all actives have a fitted effect of over 50% in size. Note: potency is the fitted concentration of half-maximal effect. An outline of the steps: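 Measured as luminescence from the same continuously cultured HEK293 wells at successive time points (0, 8, 16, 24, 32, 40 h) after compound addition. Reagent present from seeding; dosing at 5 h; incubation 37 C.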
Assay [7] can be described thus: A CellTox Green Cytotoxicity Assay to monitor cytotoxicity in HEK293 cells - 16 hour (AID 1224888). Note: nearly all actives have a fitted effect of over 35% in size. Note: potency is the fitted concentration of half-maximal effect. In outline: as §1
A short description of assay [8]: qHTS RealTime-Glo MT Cell Viability Assay in HepG2 cells - 0 hour (AID 1224889). Note: nearly all actives have a fitted effect of over 50% in size. An outline of the steps:
(§3)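 HepG2 suspension premixed with RealTime-Glo reagents is plated at 600 cells per well and left 5 h at 37 C/5% CO2. Compounds in DMSO then go in, and bioluminescence reflecting viable cell number is recorded over 40 h.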
(In qHTS, concentration-response curves come from the screen itself.)

Assay [9] in a line: A CellTox Green Cytotoxicity Assay to monitor cytotoxicity in HepG2 cells - 8 hour (AID 1224890). Note: nearly all actives have a fitted effect of over 45% in size. Note: potency is the fitted concentration of half-maximal effect. An outline of the steps: as §2
Assay [10] is described as follows: qHTS RealTime-Glo MT Cell Viability Assay in HepG2 cells - 16 hour (AID 1224885). Note: nearly all actives have a fitted effect of over 50% in size. Note: potency is the fitted concentration of half-maximal effect. In outline:
as §3

`CC[n+]1c(-c2ccccc2)c2cc(N)ccc2c2ccc(N)cc21`: the Potency result in [1], in [2], in assay [3], in [4], in assay [7] and in [8] was “inactive” in each case. In assay [9], the Potency entry is “inactive”. The Potency was 6.89 µM (active) and 9.52 µM (active) in assay [5]; 34.5 µM (active) in assay [6].
`CCOP(=S)(OCC)OP(=S)(OCC)OCC`: the Potency entry in assay [1], in assay [2], in assay [3], in assay [4], in assay [5] and in assay [6] was “inactive” in each case. The Potency result in [7], in [8] and in [9] was “inactive” each time.
As for `CCNCC`, the Potency entry in assay [1], in assay [2], in [3], in assay [4], in assay [10] and in assay [5] was “inactive” in each case. Also, the Potency entry in assay [6], in assay [7], in assay [8] and in assay [9] was “inactive” each time.
In the case of `Clc1ccccc1-c1nnc(-c2ccccc2Cl)nn1`, the Potency result in [1], in [2], in [3], in [4], in assay [10] and in [5] was “inactive” each time. The Potency result in assay [6], in assay [7], in assay [8] and in [9] was “inactive” in each case.
As to `ClC(Cl)=C(Cl)C(Cl)=C(Cl)Cl`, the Potency result in assay [1], in assay [2], in [3], in assay [4], in assay [10] and in assay [5] was “inactive” each time. The Potency result in [6], in assay [7], in assay [8] and in [9] was “inactive” throughout.
For `Cc1cccc(N=Nc2ccc(N(C)C)cc2)c1`, the Potency entry in [1], in assay [2], in assay [3], in assay [4], in assay [10] and in [7] was “inactive” in each case. The Potency entry in [8] and in [9] was “inactive” throughout.
Regarding `Brc1ccc(Br)cc1`, the Potency entry in assay [1], in assay [2], in assay [3], in assay [4], in [10] and in assay [5] was “inactive” in each case. Moreover, the Potency entry in [6], in assay [7], in [8] and in [9] was “inactive” throughout.
As for `O=NN(c1ccccc1)c1ccccc1`, the Potency result in assay [1], in assay [2], in assay [3], in assay [4], in assay [10] and in assay [5] was “inactive” each time. In addition, the Potency entry in assay [6], in assay [7], in assay [8] and in [9] was “inactive” in each case.
For the molecule `CCC1(c2ccc(N)cc2)CCC(=O)NC1=O` (stereo unspecified), the Potency entry in assay [1], in assay [2], in assay [3], in assay [4], in assay [10] and in assay [5] was “inactive” throughout. Also, the Potency result in assay [6], in assay [7], in assay [8] and in assay [9] was “inactive” each time.
Turning to `O=C(O)CF`, the Potency result in assay [1], in assay [2], in [4], in [5], in assay [6] and in assay [7] was “inactive” in each case. For the same molecule, the Potency result in assay [8] and in [9] was “inactive” in each case. For the same molecule, in assay [3], the Potency result is “inactive and 19.5 µM (active)”.
Consider `CCC[CH2][Sn]([Cl])([CH2]CCC)[CH2]CCC`, for which the Potency in assay [1] is 618 nM (active) and 776 nM (active); in assay [3] it was 1.74 µM (active) and 1.23 µM (active); in assay [4], 6.18 µM (active) and 7.76 µM (active); in assay [5] it was 347 nM (active) and 549 nM (active); in assay [6] it was 618 nM (active) and 1.23 µM (active); in [7], 3.1 µM (active) and 5.49 µM (active). The Potency in assay [9] was 3.47 µM (active) and 1.95 µM (active). In addition, the Potency entry in assay [2] and in assay [8] was “inactive” in each case.
`CC(C)(c1ccc(OCC2CO2)cc1)c1ccc(OCC2CO2)cc1` (stereo unspecified): the Potency entry in [1], in assay [2], in [3], in assay [4], in assay [10] and in assay [5] was “inactive” throughout. Besides, the Potency result in assay [6], in assay [7], in assay [8] and in [9] was “inactive” throughout.
`Cl`: the Potency entry in assay [1], in assay [2], in [3], in assay [4], in assay [10] and in [5] was “inactive” each time. Moreover, the Potency result in [6], in assay [7], in assay [8] and in assay [9] was “inactive” each time.
For `S=c1[nH]c2ccccc2[nH]1`, the Potency entry in assay [1], in [2], in [4], in assay [5], in assay [6] and in assay [7] was “inactive” throughout. Also, the Potency result in assay [8] and in assay [9] was “inactive” in each case. Further, the Potency entry in [3] was “inactive and 21.9 µM (active)”.
Turning to `O=[N+]([O-])c1ccc(Nc2ccccc2)cc1`, the Potency entry in [1], in assay [2], in assay [3], in [4], in assay [10] and in [7] was “inactive” throughout. Moreover, the Potency result in assay [8] and in [9] was “inactive” each time. In assay [5], the Potency was 44 µM (active) and 21.9 µM (active).
Consider `CCOP(=O)(O)OCC` (tested in a mixture with another compound), for which the Potency result is “inactive and 24.3 µM (active)” in [1]; “inactive and 38.6 µM (active)” in assay [3]; “inactive and 54.5 µM (active)” in assay [4]; “inactive and 48.6 µM (active)” in assay [10]; “inactive and 8.64 µM (active)” in assay [5]; “inactive and 54.5 µM (active)” in assay [6]. For the same molecule, the Potency entry in [9] is “inactive and 54.5 µM (active)”. The Potency result in assay [2] and in assay [8] was “inactive” each time.
Consider `O=NN1CCOCC1`, for which the Potency entry in assay [1], in assay [2], in [3], in assay [4], in [10] and in assay [7] was “inactive” each time. Moreover, the Potency result in [8] and in assay [9] was “inactive” throughout. For the same molecule, the Potency entry in [5] was “inactive and 2.45 µM (active)”; in assay [6] it was “inactive and 7.76 µM (active)”.
With `COc1ccc(C=O)cc1OC`, the Potency entry in assay [1], in assay [2], in [3], in [4], in assay [10] and in [5] was “inactive” throughout. For the same molecule, the Potency entry in assay [6], in [7], in assay [8] and in assay [9] was “inactive” throughout.
